The source made the active and inactive calls. Rule for the calls: active = hit-call score of the fitted dose curve at least 0.9, where 1 is the maximum; inactive = score below 0.9.
Read-out: Cyclin Dependent Kinase Inhibitor 1A (CDKN1A), CDKN1A (gene 1026)
Assay: LTEA_HepaRG_CDKN1A: Life Technologies and Expression Analysis (LTEA) Assay for Cyclin Dependent Kinase Inhibitor 1A (CDKN1A) using HepaRG (AID 2283450)
Conditions: mRNA level, 48 h; actives raise or lower the signal
Protocol: LTEA_HepaRG is a cell based, multiplexed-readout assay that uses HepaRG, a human liver cell line, with measurements taken at 48 hours after chemical dosing on a 96-well plate.LTEA_HepaRG_CDKN1A is one of 102 assay component(s) measured in the LTEA HepaRG cell culture assay. It is a marker of Cell proliferation, survival, death.Data from the assay component LTEA_HepaRG_CDKN1A was analyzed into 1 endpoint. This assay endpoint, LTEA_HepaRG_CDKN1A, was analyzed with bidirectional fitting relative to DMSO as the negative control and baseline of activity. Using a type of inducible reporter, measures of mRNA induction for gain or loss-of-signal activity can be used to understand regulation of transcription factor activity. To generalize the intended target to other relatable targets, this assay endpoint is annotated to the cell cycle intended target family, where the subfamily is Cell proliferation, survival, death.
A total of 1060 chemcials from the ToxCast library were tested in eight-point concentration-response experiments. Cell culture and cytotoxicity assays were conducted at Thermo Fisher Scientific's Custom Services facility (Madison, WI). A single lot of human HepaRG cells (Thermo Fisher Scientific, Frederick, MD) was used for the cell culture experiments. 96-well format collagen type I coated plates of human HepaRG cells were prepared using established methods. Briefly, cryopreserved HepaRG cells were thawed, plated at a density of approximately 100,000 cells/well in HepaRG Thaw, Plate, and General Purpose media (HPRG770, Thermo Fisher Scientific), and incubated for 48 hours. 0.5% DMSO was selected as vehicle control to balance the requisite need of DMSO in HepaRG cultures to maintain differentiation (for example, baseline metabolism, proportions of hepatocytes vs. cholangiocytes), while enabling further hepatic receptor pathway activation (for example, PXR and CAR) in response to chemical exposure. 48 hours after plating, the culture medium was replaced with HepaRG Serum-Free Incudtion Media. Cells were exposed to each test chemical in duplicate and maintained in CO2 incubators for another 48 hours. Chemical plates were thawed to room temperature and 200x concentrations of treatment groups were prepared. 8-point conentration-reponse curves were made with the highest exposure at 100 uM, followed by half-log dilutions, all in 0.5% DMSO. Each test plate contained variouse controls, induction positive controls (1mM phenobarbital), cytotoxicity positive controls ([…] aflatoxin B1), vehicle controls (0.5% DMSO), and total lysis controls (0.5% DMSO). Cell morphology images were taken using an Essen IncuCyte FLR automated microscope, with six 96-well plates imaged in about 24 minutes. Images were captured and exported and JPEG files. Spent culture media was transfered to black-well plates for the LDH assay, and remaining media was sorted at -80 C for later use. Cells were treated with RLT buffer and frozen until shipped for gene expression analysis. Total RNA was isolated from the cell suspension in 75 uL of Buffer RLT (Qiagen, Germantown, MD 20874) by Quintiles/Expression Analysis (Durham, NC) using a custom isolation procedure. Total RNA from each plate well was transferred to a preamplification plate. Fluidigm's 96.96 Dynamic ArrayTM (Fluidigm, Amsterdam, the Netherlands) technology was used for gene expression analyses by quantitative reverse transcription polymerase chain reaction (qRT-PCR, performed by Quintiles/Expression Analysis, Durham, NC)89. Standard TaqManTM Assays (Applied Biosystems/ThermoFisher Scientific, Foster City, CA) were used to assess the expression of 93 genes selected based on their selectivity and sensitivity to important hepatic receptors known to be modulated by environmental chemicals; importance in human hepatocyte functionality; and hepatotoxicity. […]

SMILES | outcome | AC50
CCOP(=S)(OCC)SCCSCC | inactive | 
CC[C@H](C)[C@H]1O[C@]2(C=C[C@@H]1C)C[C@@H]1C[C@@H](C/C=C(\C)[C@@H](O[C@H]3C[C@H](OC)[C@@H](O[C@H]4C[C@H](OC)[C@@H](NC)[C@H](C)O4)[C@H](C)O3)[C@@H](C)/C=C/C=C3\CO[C@@H]4[C@H](O)C(C)=C[C@@H](C(=O)O1)[C@]34O)O2 | inactive | 
CCOC(=O)COc1cc(-c2nn(C)c(OC(F)F)c2Cl)c(F)cc1Cl | inactive | 
CC(Oc1cccc(Cl)c1)C(=O)O (stereo not given) | inactive | 
CNc1cnn(-c2cccc(C(F)(F)F)c2)c(=O)c1Cl | inactive | 
CC(C)[C@H](C(=O)O[C@H](C#N)c1cccc(Oc2ccccc2)c1)c1ccc(Cl)cc1 | inactive | 
CSc1nc(NC(C)C)nc(NC(C)C)n1 | inactive | 
N#CSCSC#N | inactive | 
COc1cc(OC)nc(Sc2cccc(Cl)c2C(=O)O)n1 | inactive | 
C[Si](Cn1cncn1)(c1ccc(F)cc1)c1ccc(F)cc1 |  | 50 µM (active)
CCCCOC(=O)[C@@H](C)Oc1ccc(Oc2ccc(C#N)cc2F)cc1 | inactive | 
CCCCSP(=O)(SCCCC)SCCCC | inactive | 
O=C(O)c1cc(Oc2ccc(C(F)(F)F)cc2Cl)ccc1[N+](=O)[O-] | inactive | 
CSc1nnc(C(C)(C)C)c(=O)n1N | inactive | 
CN(C)[C@@H]1C(=O)C(C(N)=O)=C(O)[C@@]2(O)C(=O)C3=C(O)c4c(O)cccc4[C@@](C)(O)[C@H]3[C@H](O)[C@@H]12 | inactive | 
CCCSP(=O)(OCC)SCCC | inactive | 
C=C(C)[C@H]1Cc2c(ccc3c2O[C@@H]2COc4cc(OC)c(OC)cc4[C@@H]2C3=O)O1 |  | 1.41 µM (active)
O=c1ccc(=O)[nH][nH]1 | inactive | 
CCOP(=O)(OCC)Oc1cc(C)nc(C(C)C)n1 | inactive | 
CC(C1CC1)C(O)(Cn1cncn1)c1ccc(Cl)cc1 (stereo not given) | inactive | 

SMILES | outcome | AC50
CN(C)C(=O)Nc1cccc(C(F)(F)F)c1 | inactive | 
COP(=O)(OC)SCn1c(=O)oc2cc(Cl)cnc21 | inactive | 
CCC(=O)Nc1ccc(Cl)c(Cl)c1 | inactive | 
Cc1nn(-c2cc(NS(C)(=O)=O)c(Cl)cc2Cl)c(=O)n1C(F)F | inactive | 
CCOP(=O)(SC(C)CC)N1CCSC1=O (stereo not given) | inactive | 
COP(=O)(NC(C)=O)SC (stereo not given) | inactive | 
CNC(=O)Oc1cccc2c1OC(C)(C)O2 | inactive | 
CC(COc1ccc(Oc2ccccc2)cc1)Oc1ccccn1 (stereo not given) | inactive | 
CCNc1nc(Cl)nc(NC(C)(C)C#N)n1 | inactive | 
CC(C)N(C(=O)SCC(Cl)=C(Cl)Cl)C(C)C | inactive | 
CNC(=O)ON=C(C)SC | inactive | 
C[N+]1(C)CCCCC1 | inactive | 
CN1COCN(Cc2cnc(Cl)s2)C1=N[N+](=O)[O-] | inactive | 
CCCOc1nn(C(=O)NS(=O)(=O)c2ccccc2C(=O)OC)c(=O)n1C | inactive | 
FC(F)C(F)(F)OCC(Cn1cncn1)c1ccc(Cl)cc1Cl (stereo not given) |  | 33.6 µM (active)
CC(=NC#N)N(C)Cc1ccc(Cl)nc1 | inactive | 
CCc1cccc(CC)c1N(COC)C(=O)CCl | inactive | 
CCC(=NOC/C=C/Cl)C1=C(O)CC(C2CCOCC2)CC1=O (stereo not given) | inactive | 
O=[N+]([O-])c1cc(C(F)(F)F)c(Cl)c([N+](=O)[O-])c1Nc1ncc(C(F)(F)F)cc1Cl | inactive | 
CSC1=N[C@@](C)(c2ccccc2)C(=O)N1Nc1ccccc1 |  | 28.2 µM (active)

From PubChem BioAssay (EPA / NIEHS)
